# BAZ2B block – blocks human BAZ2B; Q9UIF8; AlphaScreen BAZ2B-H3K14Ac peptide displacement; Potency, µM (series often up to 114 µM), without a hit: at the highest dose activity change, negative = inhibition, most hits filed as inhibitors; actives 4.4% (n = 360,000); note: % is set by controls: 0 for no effect and ±100 for the full control effect; nearly all actives have a fitted effect of over 60% in size
#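 BAZ2B (50 nM) with biotin-H3(5-23)K14Ac peptide (50 nM) in PBS pH 7.4, 0.01% Tween-20, preformed 30 min, then compound 30 min at room temperature; top concentration 110uM. AlphaScreen streptavidin donor/nickel chelate acceptor beads (10 ug/mL final), 20 min dark, signal read.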
# JMJD2A Tudor inh – inhibitors of human JMJD2A Tudor domain; Potency, µM (series often up to 114 µM), inactives show at the top dose activity change, negative = inhibition, hits mostly inhibitors; actives 4.4% (n = 390,000); AID 504339; O75164; AlphaScreen JMJD2A-Tudor / H3K4me3 peptide binding; note: % is set by controls: 0 for no effect and ±100 for the full control effect; nearly all actives have a fitted effect of over 50% in size
# Target sequence (O75164 whole entry, looked up, the tested form may be a part): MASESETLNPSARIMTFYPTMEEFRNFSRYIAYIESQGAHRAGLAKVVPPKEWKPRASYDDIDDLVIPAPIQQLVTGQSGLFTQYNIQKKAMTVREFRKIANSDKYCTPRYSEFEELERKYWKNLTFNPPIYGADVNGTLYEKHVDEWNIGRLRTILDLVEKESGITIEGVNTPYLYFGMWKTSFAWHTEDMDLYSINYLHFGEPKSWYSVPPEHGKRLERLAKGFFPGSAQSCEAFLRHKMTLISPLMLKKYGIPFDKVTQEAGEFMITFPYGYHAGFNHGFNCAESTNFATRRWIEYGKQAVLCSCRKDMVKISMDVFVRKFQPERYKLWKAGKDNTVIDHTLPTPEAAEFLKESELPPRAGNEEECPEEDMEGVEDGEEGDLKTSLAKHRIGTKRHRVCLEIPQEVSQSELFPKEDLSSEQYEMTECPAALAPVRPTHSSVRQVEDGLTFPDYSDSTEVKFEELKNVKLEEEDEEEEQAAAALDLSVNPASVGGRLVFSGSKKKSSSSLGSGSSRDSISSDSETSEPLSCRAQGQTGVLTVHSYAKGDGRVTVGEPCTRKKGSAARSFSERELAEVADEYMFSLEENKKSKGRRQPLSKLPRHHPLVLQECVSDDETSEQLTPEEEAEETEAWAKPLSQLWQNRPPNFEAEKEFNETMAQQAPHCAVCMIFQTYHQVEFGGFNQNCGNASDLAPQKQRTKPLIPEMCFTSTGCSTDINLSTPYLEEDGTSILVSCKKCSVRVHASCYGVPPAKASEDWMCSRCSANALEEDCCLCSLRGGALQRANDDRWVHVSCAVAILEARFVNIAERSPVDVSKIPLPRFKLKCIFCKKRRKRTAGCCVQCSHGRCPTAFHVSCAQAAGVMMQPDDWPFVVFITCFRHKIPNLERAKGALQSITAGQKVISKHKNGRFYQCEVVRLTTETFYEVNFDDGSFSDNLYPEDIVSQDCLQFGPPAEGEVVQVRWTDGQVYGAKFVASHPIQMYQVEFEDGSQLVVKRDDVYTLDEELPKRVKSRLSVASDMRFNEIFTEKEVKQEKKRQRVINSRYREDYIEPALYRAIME
# L3MBTL1 inh – inhibitors of human L3MBTL1. Q9Y468. AlphaScreen L3MBTL1–H3K9me1 peptide binding. Potency, µM (top dose mostly 57.1 µM), for the others: top-dose activity, negative = inhibition, actives largely listed as inhibitors. actives 0.66% (n = 230,000); note: % is set by controls: 0 for no effect and ±100 for the full control effect; nearly all actives have a fitted effect of over 60% in size
#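 AlphaScreen proximity signal between nickel-chelate acceptor and streptavidin donor beads (final 10 ug/mL) reports binding of 50 nM L3MBTL1 to 75 nM biotin-H3 K9me1 peptide; complex incubated with compounds 30 min at room temperature; cefsulodin titration as control.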
# HP1b chromo inh – HP1-beta chromodomain-methylated histone interaction inhibition | P83916 | AlphaScreen HP1-beta / biotin-H3K9me3 peptide binding | Potency, µM (doses to about 114 µM), without a hit: top-dose activity change, negative = inhibition, usual class: inhibitors | actives 0.56% (n = 390,000); note: nearly all actives have a fitted effect of over 70% in size
#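 HP1-beta protein (50 nM final) preincubated 30 min at room temperature with biotinylated H3(1-18)K9me3 peptide (50 nM) in PBS pH 7.4, 0.01% Tween-20, then compound added for 30 min. AlphaScreen streptavidin donor/nickel chelate acceptor beads (10 ug/mL final), 30 min dark, luminescence read.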
# Sfp PPTase inh – blocks B. subtilis Sfp PPTase activity; Q9F4F7; actives 3.5% (n = 310,000); Potency, µM, for the others: largest response in the series, negative = inhibition, usual class: inhibitors; Biochemical Sfp PPTase activity, qHTS; AID 1490;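 note: the enzyme is Sfp with the accession as filed and its product quenches rhodamine fluorescence; 0% = enzyme reaction without inhibitor and -100% = no enzyme wells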
#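 Fluorescence-quenching assay with 15 nM Sfp, 5 uM rhodamine-CoA and 12.5 uM BHQ-2-labelled ybbR peptide in pH 7.6 Hepes/MgCl2 buffer. Enzyme was pre-incubated with compound for 15 min at room temperature. Rate was taken from the 30-min fluorescence change (525/598 nm).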
# G9a block – inhibitors of human histone lysine methyltransferase G9a. G9a H3K9 monomethylation, AlphaScreen, 2 h. Potency, µM (top dose mostly 102 µM), for inactives: at the highest dose activity, negative = inhibition, hits mostly inhibitors. actives 8.8% (n = 350,000); note: % is set by controls: 0 for no effect and ±100 for the full control effect; nearly all actives have a fitted effect of over 75% in size
#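 Quantitative HTS format: methyltransferase activity on a biotin-tagged H3K9 peptide is measured by AlphaScreen, using a rabbit anti-monomethyl-H3K9 antibody with streptavidin donor and anti-IgG acceptor beads. Final levels are 20 nM enzyme, 500 nM peptide, 20 uM SAM; 2 h RT.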
# * marks the source's active call; other numbers are inactive results; u = inconclusive; x = not tested or not shown; [ ] = remark or other dose. Hits are enriched below; roughly 12% of the tested compounds scored in any of these assays. Calls come from the whole dose curve; as a rule, active = well fitted curve in the direction sought with a large enough effect; inconclusive = small, poorly fitted or top-dose-only effect, or another doubt; inactive = no such curve, though single readings can be large; an effect the other way counts as inactive or inconclusive. Potency is the fitted concentration of half-maximal effect.
SMILES,BAZ2B block,JMJD2A Tudor inh,L3MBTL1 inh,HP1b chromo inh,Sfp PPTase inh,G9a block
O=C(c1cc([N+](=O)[O-])ccc1Cl)N1CCN(c2ccc(F)cc2)CC1,-36.4%,-20.7%,-1.4%,4.4%,0.4%,44.7µM*
O=C(Nc1cccc(Cl)c1)/C(=C\c1cccnc1)NC(=O)c1ccco1,-10.8%,-2.7%,2.9%,29.5%,14.1%,u
Cc1cnc(C(=O)Nc2ccc(C)c(S(=O)(=O)N(C)C)c2)cn1,15.9%,50.1µM*,25.6%,-2.5%,5.2%,23.3%[59 µM]
CC[C@]12CCCN3CCc4c(n(c5ccccc45)[C@](O)(C(=O)OC)C1)[C@@H]32,26.5%,-2.9%,-10.7%,21.8%,x,2.4%[12.7 µM]
CCC(C)(CC(=O)Nc1nccs1)c1ccccc1 (stereo not given),-9.0%,-8.8%,x,19.0%,7.8%,14.4%
Cc1ccc(-c2cc(C(=O)N(Cc3ccccc3)Cc3ccco3)no2)cc1F,50.1µM*,-3.3%,x,31.5%,x,u
COc1cc(NC(=O)CSc2nc(C)c(C)c(C)n2)c(C)cc1[N+](=O)[O-],2.9%,-10.7%,7.9%,31.5%,20.6%,50.1µM*
Cc1cc(C)cc(OCC(=O)N(C)CC(=O)Nc2ccc(N3CCOCC3)cc2)c1,5.3%,-6.2%,-9.5%,23.6%,x,35.5µM*
CCn1c(-c2cc3c(C(F)(F)F)nn(C)c3s2)n[nH]c1=S,-3.9%,8.91µM*,0.3%,-16.8%,70.8µM*,5.62µM*
O=C1CCC(C(=O)N2CCc3c(Cl)cccc3C2)CN1CCCN1CCOCC1 (stereo not given),-12.2%,-0.7%,x,36.9%,13.9%,39.8µM*
CCOc1cc(N2CCOCC2)c(OCC)cc1NC(=O)c1ccc2ccccc2n1,15.8µM*,22.4µM*,-23.4%,u,u,17.8µM*
COc1ccc(OCC(=O)Nc2cc(OC)ccc2N2CCCCC2)cc1,-22.5%,-5.2%,x,33.6%[57 µM],-13.0%,21.2%
COc1ccc(C(=O)O)cc1NC(=S)NC(=O)CSc1ccc(Cl)cc1,-25.2%,-13.6%,x,8.9%,-1.7%,-44.2%
Nn1c(C2COc3ccccc3O2)n[nH]c1=S (stereo not given),u,8.91µM*,-8.6%,-16.8%,7.08µM*,2.82µM*
CCOC(=O)C1=C(C)N=C2SC=C(C)N2C1c1ccc(OC)cc1 (stereo not given),-23.6%,-5.6%,9.2%,59.9%,11.5%,16.4%
COC(=O)C1=C(c2ccccc2)c2ccccc2S(=O)(=O)N1CC(=O)Nc1ccccc1Cl,-11.3%,-21.2%,x,13.5%,x,-34.3%[59 µM]
Cc1cc(=O)oc2cc(OCC(=O)NCCc3nc4ccccc4[nH]3)ccc12,2.5%,-13.4%,x,14.7%,-18.5%,50.1µM*
CCN1CCc2c(sc(NC(=S)NC(=O)c3ccc(Cl)cc3)c2C(N)=O)C1,-27.2%,u,-16.7%,-26.6%,15.8µM*,31.6µM*
O=C(Cn1nc(-c2cccc(Cl)c2)ccc1=O)NCC1COCCO1 (stereo not given),79.4µM*,3.1%,1.6%,41.4%,x,-4.9%
COc1ccccc1-n1nnnc1SCC(=O)Nc1oc(C)c2c(C)n[nH]c(=O)c12,-6.4%,-14.9%,-5.2%,44.9%,x,11.2µM*
CCc1cc(-c2n[nH]c(=S)n2N)n(C)n1,79.4µM*,8.91µM*,5.6%,u,39.8µM*,10µM*
CCOC(=O)Cn1c(=O)n(Cc2ccco2)c(=O)c2ccc(C(=O)NCCc3ccccc3)cc21,-3.7%,-23.5%,-15.6%,4.8%,56.2µM*,-17.3%[0.0925 µM]
COc1cc(Nc2nn(-c3ccc(OC(F)(F)F)cc3)nc2C(C)=O)cc(OC)c1,-2.6%,-7.9%,x,36.2%,x,1.7%[59 µM]
COC(=O)c1ccc2c(c1C(=O)OC)CN(S(=O)(=O)C(C)(C)C)[C@H]2CCO,x,10.3%,x,65.8%,x,x
COc1cc(C(=O)N=c2sccn2C)c([N+](=O)[O-])cc1OC,4.5%,-25.3%,x,14.1%,17.8%,46.3%
COc1ccc2oc(C(=O)OC(C)C(=O)N3C(C)CCCC3C)c(C)c2c1 (stereo not given),x,-17.9%,-1.8%,9.8%[57 µM],x,x
Cc1cc(C)c2nc3nc(C)c(C)cc3c(N)c2c1,-24.1%,-2.1%,-11.9%,12.3%,1.9%,50.1µM*
CCN1CCN(c2cc(C)c3cc(NC(=S)N4CCN(c5ccccc5F)CC4)ccc3n2)CC1,u,u,x,-5.9%,-6.5%,44.7µM*

# Screening results as filed in PubChem BioAssay.
